TNF death inh: inhibitors of TNF-alpha triggered necroptosis, primary screen, cell-based, Jurkat FADD-/-, single concentration; Jurkat FADD-/- TNF necroptosis rescue, ATP luminescence, 24 h; 0 = TNF only, 100 = no-TNF cells; activation (protection from cell death), % at 10 µM; 220,000 compounds, 0.068% hits; AID 463075, 2010;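 active = activation, meaning protection from cell death, of at least 50% relative to plate controls; inactive = activation below 50%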;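 also: necroptosis triggered by 40 ng/mL TNF-alpha added together with compound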
Mcl1 Noxa PPI: Mcl-1/Noxa binding inhibitors, primary screen, biochemical, TR-FRET, 1536-well | AID 1022, 2008 | 220,000 compounds, 1.5% hits | TR-FRET Mcl-1/Noxa peptide binding, 2 h | inhibition, % at 21.7 µM | Induced myeloid leukemia cell differentiation protein Mcl-1 (Homo sapiens), Q07820;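 active = compounds that cut the protein-peptide binding signal by more than 50% relative to plate controls in a single-dose test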;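 also: His-tagged Mcl-1 with rhodamine Noxa BH3 peptide and terbium anti-His antibody; 0% = Mcl-1 plus Noxa peptide wells and 100% = peptide-only wells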
Target sequence (Q07820 whole entry, looked up): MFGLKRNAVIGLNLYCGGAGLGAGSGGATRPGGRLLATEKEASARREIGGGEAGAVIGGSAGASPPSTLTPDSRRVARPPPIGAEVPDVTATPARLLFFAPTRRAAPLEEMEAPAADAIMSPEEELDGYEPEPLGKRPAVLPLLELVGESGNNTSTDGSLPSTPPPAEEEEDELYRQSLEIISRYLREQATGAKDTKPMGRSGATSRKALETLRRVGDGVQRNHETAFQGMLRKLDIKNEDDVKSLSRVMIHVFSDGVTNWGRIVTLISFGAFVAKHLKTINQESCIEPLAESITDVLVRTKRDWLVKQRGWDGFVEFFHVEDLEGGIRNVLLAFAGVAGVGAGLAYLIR
Mcl-1 Bim block: inhibitors of Bim peptide binding to Mcl-1, primary screen, biochemical, bead-based flow cytometry, multiplex; Induced myeloid leukemia cell differentiation protein Mcl-1 (Homo sapiens), Q07820; Bim peptide-Mcl-1 binding; inhibition, % at 10 µM; 190,000 compounds, 0.1% hits; AID 1009, 2008; in the data active = inhibition above about 40%;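 also: 0% = no compound tracer wells and 100% = peptide blocker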
zVAD death inh: inhibitors of zVAD-triggered necroptosis, primary screen, L929 cells; 220,000 compounds, 0.38% hits; AID 1377, 2008; viability rescue, % at 10 µM; L929 zVAD necroptosis rescue, ATP luminescence, 24 h; with zVAD 60 µM;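 active = activation, scaled between plate controls, above about 75%, limit read from the data; inactive = activation under that limit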;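 also: 0% = zVAD with DMSO and 100% = DMSO alone without zVAD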
Mcl1-Bid inh: Mcl-1/Bid binding inhibitors, primary screen, biochemical, TR-FRET, 1536-well; Induced myeloid leukemia cell differentiation protein Mcl-1 (Homo sapiens), Q07820; TR-FRET Mcl-1/Bid-Dy647 peptide binding; inhibition, % at 21.7 µM; 220,000 compounds, 0.97% hits; AID 1021, 2008;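 active = compounds that cut the binding signal by more than half at the single screening dose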;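 also: His-tagged Mcl-1 with europium anti-His antibody binding Bid BH3 peptide; 0% = Mcl-1 plus peptide wells and 100% = peptide-only wells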
Calpain2 inh: inhibitors of pig calpain II, primary screen, biochemical, fluorogenic peptide substrate, 1536-well. purified calpain II, 30 min. inhibition, % at 16 µM. 220,000 compounds, 0.37% hits;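 active = inhibition above about 50%, limit read from the data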
Active calls of the source: *; i = inactive; · = no result shown. A selection: hits, their analogues and other compounds. The true share with any hit is near 2.8%.

SMILES	TNF death inh	Mcl1 Noxa PPI	Mcl-1 Bim block	zVAD death inh	Mcl1-Bid inh	Calpain2 inh
Clc1ccccc1OCCN1CCC(Cc2ccccc2)CC1	3.9	30.2	-3.0	0.6	63.0*	26.6
c1csc(Cc2nn3c(-c4n[nH]c5c4CCC5)nnc3s2)c1	-2.0	54.0*	2.0	-0.1	-16.6	-106.4
CCOC(=O)C1=C(O)c2ccccc2C(=O)/C1=C\c1ccc(C)cc1	-12.3	79.1*	2.0	-0.2	27.1	-4.9
Cc1ccc(NC(=O)c2c3c(nc4ccccc24)CCC3)cc1S(=O)(=O)N(C)C	-0.2	46.6	-5.0	1.7	-24.7	-141.5
O=C(Nc1ccc(C(=O)N2CCOCC2)cc1)Nc1ccc(Cl)cc1Cl	3.1	5.0	0.0	1.6	-2.5	-26.0
CC(=O)N(C1=C(Cl)C(=O)c2ccccc2C1=O)C1CCCCC1	-32.5	90.7*	·	-1.6	-20.0	-119.2
CCOC(=O)c1cc(-c2ccccc2)sc1NC(=O)C(C)OC(=O)c1cccnc1OCC (centres undefined)	1.9	-0.7	-1.0	1.3	-6.0	-7.0
CC(=O)Oc1ccc(N2C(=O)C3C4C=CC(CO)(O4)C3C2=O)cc1 (centres undefined)	0.8	25.1	0.0	0.0	-4.3	14.0
CN(C)c1ccc(CC(=O)c2nc3ccccc3s2)cc1	-2.5	75.9*	0.0	1.4	-45.2	10.2
CC(=O)C1=C(O)C(=O)N(CCCn2ccnc2)C1c1ccc(C)cc1 (centres undefined)	-1.4	17.0	0.0	0.1	6.1	-26.1
CCN(CC)c1ccc(NC(=O)Cn2c(C(C)NC(=O)c3ccc(C)cc3)nc3ccccc32)cc1 (centres undefined)	4.0	32.4	4.0	-0.3	89.7*	26.1
COc1ccc(S(=O)(=O)N2CCCC(C(=O)NCc3ccc4c(c3)OCO4)C2)cc1 (centres undefined)	1.0	11.1	·	1.2	-24.1	3.2
COC(=O)c1ccc(OCc2cc(=O)n3ccsc3n2)cc1	-1.4	28.5	-5.0	-0.1	65.0*	-25.9
CC(C)C[C@H](NC(=O)c1nc[nH]c1C(=O)NCCCCCNC(=O)OC(C)(C)C)C(=O)OC(C)(C)C	2.2	-39.9	-3.0	0.1	-0.4	51.4*
CC(=O)c1c(C)[nH]c(C(=O)OCc2nnc(-c3ccccc3)o2)c1C	1.4	-15.4	-2.0	-0.1	51.3*	-29.7
O=C(Cc1c(Cl)cccc1Cl)NC1=NCCS1	1.4	-11.5	-1.0	0.8	-25.4	-6.7
O=C(CN1CCCCC1)N1c2ccccc2CCc2ccccc21	0.5	9.8	0.0	0.1	-27.0	-24.5
CN(C)c1ccc(-c2nn3c(-c4ccc(Cl)cc4Cl)nnc3s2)cc1	-14.4	87.1*	-5.0	1.9	93.3*	-36.1
CC(=O)C(C(C)=O)c1c(Cl)c(O)c(O)c2c(C(=O)c3ccccc3)coc12	-14.6	56.5*	0.0	1.0	0.5	-79.7
Cc1cc(C)cc(C(=O)Nc2ccc(N3CCCC3)cc2)c1	0.6	67.4*	1.0	7.9	-13.9	-24.8
Cc1nn(-c2ccccc2)c2c1C(c1ccncc1)C(C#N)=C(N)O2 (centres undefined)	-1.0	16.0	0.0	0.1	-32.3	-33.6
CCC1CCC2(CC1)NC(CO)(CO)CO2 (centres undefined)	0.6	1.9	-2.0	1.8	63.6*	3.5
Fc1ccc(-n2c(-c3ccc4ccccc4n3)n[nH]c2=S)cc1Cl	-1.2	20.4	-1.0	1.3	-36.4	2.3
CC(=O)N(C)c1ccc(NC(=S)Nc2ccccc2)cc1	-1.3	-12.9	-1.0	0.0	-30.9	-5.7
CCn1c(SCc2nc3sc(C(=O)O)c(C)c3c(=O)[nH]2)nc2ccccc21	0.4	77.1*	2.0	0.7	11.2	-10.9
SMILES	TNF death inh	Mcl1 Noxa PPI	Mcl-1 Bim block	zVAD death inh	Mcl1-Bid inh	Calpain2 inh
Cc1ccsc1C1C(C#N)=C(N)N(N(C)C)C2=C1C(=O)CC(C)(C)C2 (centres undefined)	2.3	7.9	0.0	0.5	-10.3	35.7
CC(=O)N1Cc2cc([N+](=O)[O-])ccc2Oc2ccccc21	0.0	-17.0	0.0	0.3	-7.5	14.8
COc1cc(/C=C2\SC(=O)NC2=O)ccc1Oc1ccc([N+](=O)[O-])cc1[N+](=O)[O-]	2.0	86.8*	-2.0	0.4	-105.2	15.4
Cc1cc(C(=O)CSc2nnc(-c3ccncc3)n2-c2ccccc2)c(C)n1C	-0.9	12.9	2.0	0.4	50.9*	-127.9
O=C(Nc1ccc2cn[nH]c2c1)c1c(Cl)cccc1Cl	2.0	-2.8	-7.0	4.7	1.7	18.3
O=C1CCCC(O)=C1N=Nc1ccc(C(=O)O)cc1	-0.8	54.0*	·	0.4	-47.8	-20.4
CC1=CC(=C2C=CC(=O)C=C2)C=C(C)N1C	0.3	-10.1	·	-0.2	-15.2	13.2
CCOc1ccc(-c2nc(N)ncc2-c2ccc(OC)cc2)c(O)c1	-5.1	26.5	1.0	·	-2.6	-1.1
COC(=O)C1=C(C(=O)OC)C(c2cc(Cl)ccc2O)c2sc(=O)[nH]c2S1 (centres undefined)	-8.1	78.7*	5.0	-0.3	27.0	-2.1
O=C(COC(=O)CCCc1c[nH]c2ccccc12)Nc1ccc2c(c1)OCO2	-1.0	55.6*	-6.0	-0.3	-31.8	10.3
CCOc1cc(CNc2ccc3c(c2)CCC3)ccc1OC	-2.6	29.1	-1.0	-0.3	1.9	9.2
CC(NC(=O)CCCCCN1C(=O)c2ccccc2C1=O)c1ccc2c(c1)CCCC2 (centres undefined)	-7.6	-0.7	3.0	0.6	3.0	57.2*
Cc1cc(C)nc(SCC(N)=O)n1	2.8	-12.8	·	0.2	-13.6	11.5
Cc1nc(S/C(=C\c2ccc(-c3ccc(C(=O)O)c(Cl)c3)o2)C(=O)O)n[nH]1	2.0	92.5*	·	2.1	54.5*	1.5
COc1ccc([N+](=O)[O-])cc1NC(=O)COC(=O)c1ccc(O)cc1	2.1	40.4	·	0.0	9.8	-7.1
O=C1C(=Cc2ccc(Br)o2)C(=O)c2ccccc21	-8.6	104.8*	2.0	-0.5	76.0*	8.8
O=C(Nc1nc2ccccc2n1Cc1ccccc1)c1ccc(COc2ccccc2[N+](=O)[O-])o1	-2.9	14.2	2.0	-0.3	17.8	18.5
O=C(Nc1nc2ccccc2s1)c1cc2c(s1)-c1ccccc1OC2	3.4	13.8	0.0	1.5	57.4*	-146.8
O=C(O)CCC(=O)OCC1CCCO1 (centres undefined)	-3.0	8.7	0.0	-0.2	9.0	-1.0
O=C1N=c2ccccc2=C1c1sc(Nc2ccc(O)cc2)nc1O	-0.1	83.0*	1.0	66.3	49.8	-119.0
